The results in this text go back to PubChem BioAssay (NCATS).

Inconclusive results are not listed. Calls of active or inactive are those of the source. Calls follow the shape of the dose curve; as a rule, active = well fitted curve in either direction with a large enough effect (not every such curve was filed as active); inconclusive = small, poorly fitted or top-dose-only effect, or another doubt; inactive = flat fitted curve, though single readings scatter.
% is scaled to controls: 0 for no effect and ±100 for the full control effect.

A short description of this assay: NFAT Signaling Pathway (AID 444).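 Also: carbachol stimulus at about its EC50 of 1 µM final.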 To be noted: Jurkat NFAT-bla M1, carbachol, beta-lactamase ratio, 5 h; at 7.69 µM (top of the series) unless noted. In outline:
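Jurkat cells with NFAT-driven β-lactamase reporter and co-expressed M1 receptor, stimulated with carbachol (final 1 uM, ~EC50), compound titration, 5 h at 37 °C. CCF4 loaded 1 h at RT; 460/530 nm ratio gave %activity and AC50.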
For the molecule `Cc1ccc(O)cc1` (tested in a mixture with another compound), the activity change, negative = inhibition was 9.05% (inactive).
As for `CCCOC(=O)[C@@H]1[C@@H](C(=O)O)[C@H]2CC[C@@H]1O2`, the figure is -0.63% (inactive); as for `O=C(O)C(Oc1nc(=S)[nH]c(=S)[nH]1)(c1ccc(Cl)cc1)c1ccc(Cl)cc1`, 0.65% (inactive).
Consider `O=C(Nc1ccc([As](=O)(O)O)cc1)Nc1cccc(Cl)c1Cl`, for which the activity change, negative = inhibition is 6.56% (inactive).
The result for `C[C@@]12CC[C@H]3[C@@H](CC=C4C[C@H](OS(=O)(=O)O)CC[C@]43C)[C@H]1CCC2=O` reads -0.252% [at 38 µM] (inactive).
As for `CCOC(=O)[C@@H]1[C@@H]2c3ccccc3-c3ccccc3[C@H]2C[C@H]1O`, the figure is 2.27% (inactive).
As for `COC(=O)c1c(C)ccc2c(O)c3c(cc12)C(=O)c1c2c(cc(O)c1C3=O)[C@@]1(C)O[C@@](C)(O2)[C@@H](O)[C@H](N(C)C)[C@H]1O`, the figure is -7.69% (inactive); as for `COc1ccc2c(c1O)-c1cccc3c1[C@H](C2)N(C)CC3`, -9.88% [at 38 µM] (inactive); as for `COc1cc2c(cc1OC)[C@@]13CCN4C=C5CCO[C@H]6CC(=O)N2[C@@H]1[C@@H]6[C@H]5C[C@H]43`, 16.4% (inactive).
For the molecule `COc1cc([C@@H](O)CN)ccc1O`, the activity change, negative = inhibition was 6.77% [at 38 µM] (inactive).
The result for `O=C(O)C(C(=O)O)P(=S)(S)c1ccccc1` (stereo not drawn) reads 11.1% (inactive); that for `O=C(O)[C@H]1[C@H](C(=O)O)[C@H]2CC[C@@H]1O2`, -8.52% [at 38 µM] (inactive).
The result for `N=C(N)SCc1ccc(Cl)c2ccccc12` (tested in a mixture with another compound) reads -1.16% (inactive).
